According to PubChem BioAssay (NCATS):
For part of these data: Potency and affinity values are given separately. Activity calls are given as the source filed them. No rule for the calls is given here. Bridge positions count the residues as written; N and C are the ends. Square brackets hold non-standard residues; d marks the D form. Peptide text beside a SMILES is read from it. hArg = N=C(N)NCCCC[C@H](N)C(=O)O; Mpa = O=C(O)CCS

Legend:
[1] = Ebola virus entry assay, green fluorescence channel
[2] = Ebola virus entry assay, blue channel fluorescence
[3] = Ebola virus entry assay, ratio channel
[4] = Ebola virus entry assay, green channel fluorescence
[5] = Ebola virus entry assay, reporter ratio channel; Channel type: primary
[6] = Ebola virus entry assay, blue channel (ratio component)

Measured: efficacy
For efficacy in this document: 0% is about no effect.

Cc1cn([C@H]2C[C@H](F)[C@@H](CO)O2)c(=O)[nH]c1=O
inactive: [1] -14.7% | [2] | [3] | [4] | [5] | [6]

O=C1Nc2cc(Cl)ccc2Oc2ccccc21
inactive: [1] -23% | [2] | [3] | [4] | [5] | [6]

C[N+](C)(C)CCCCCCCCCC[N+](C)(C)C
inactive: [1] -18% | [2] | [3] | [4] | [5] | [6]

C[C@H](N)[C@H](O)c1cccc(O)c1
inactive: [1] -10.3% | [2] | [3] | [4] | [5] | [6]

N[C@@H](Cc1c[nH]c2ccc(O)cc12)C(=O)O
inactive: [1] 27.4% | [2] | [3] | [4] | [5] | [6]

CCOc1ccccc1C(N)=O
inactive: [1] -14.9% | [2] | [3] | [4] | [5] | [6]

CC(C)(C)NCC(O)COc1cccc2c1CCC(=O)N2 (stereo not drawn)
inactive: [1] -22.9% | [2] | [3] | [4] | [5] | [6]

CC(=C(CCOC(=O)C(C)C)SSC(CCOC(=O)C(C)C)=C(C)N(C=O)Cc1cnc(C)nc1N)N(C=O)Cc1cnc(C)nc1N
inactive: [1] -18% | [2] | [3] | [4] | [5] | [6]

NC(=O)CC[C@@H](N)C(=O)O
inactive: [1] -11.5% | [2] | [3] | [4] | [5] | [6]

Oc1cccc2[nH]ccc12
inactive: [1] 14.5% | [2] | [3] | [4] | [5] | [6]

CC(C)[C@@H]1CC[C@@H](C)CC1=O
inactive: [1] -22.8% | [2] | [3] | [4] | [5] | [6]

N[C@@H](CSSC[C@H](N)C(=O)O)C(=O)O
inactive: [1] -14.5% | [2] | [3] | [4] | [5] | [6]

Cc1ccc(O)cc1
inactive: [1] -17.7% | [2] | [3] | [4] | [5] | [6]

c1ccc2[nH]c(-c3cscn3)nc2c1
inactive: [1] -29.7% | [2] | [3] | [4] | [5] | [6]

O=C(O)c1ccc(OCCN2CCCCC2)cc1
inactive: [1] -23.5% | [2] | [3] | [4] | [5] | [6]

NC(=O)[C@@H]1CSSCCC(=O)N[C@@H](CCCCN=C(N)N)C(=O)NCC(=O)N[C@@H](CC(=O)O)C(=O)N[C@@H](Cc2c[nH]c3ccccc23)C(=O)N2CCC[C@H]2C(=O)N1 ([Mpa][hArg]GDWPC-NH2; disulfide 1-7)
inactive: [1] 12.3% | [2] | [3] | [4] | [5] | [6]

CN1CCN(c2cc3c(nn2)Oc2ccccc2N3C)CC1
inactive: [1] -18% | [2] | [3] | [4] | [5] | [6]

C[C@H]1C[C@H]2[C@@H]3CCC4=CC(=O)C=C[C@]4(C)[C@H]3C(=O)C[C@]2(C)[C@@]1(O)C(=O)CO
inactive: [1] -24.9% | [2] | [3] | [4] | [5] | [6]

Nc1c(NC/C=C\COc2cc(CN3CCCCC3)ccn2)c(=O)c1=O
inactive: [1] -32.1% | [2] | [3] | [4] | [5] | [6]

O=S1(=O)OC(c2ccc(O)cc2)(c2ccc(O)cc2)c2ccccc21
inactive: [1] 19.3% | [2] | [3] | [4] | [5] | [6]

C/C=C/c1ccc(OC)cc1
inactive: [1] -25.2% | [2] | [3] | [4] | [5] | [6]

Nc1c(CC(=O)O)cccc1C(=O)c1ccc(Br)cc1
inactive: [1] 18.5% | [2] | [3] | [4] | [5] | [6]

O=C(O)c1ccc(OCCCOc2ccc(C(=O)O)cc2)cc1
inactive: [1] 11.3% | [2] | [3] | [4] | [5] | [6]

C/C=C(/C(=C/C)c1ccc(OC(C)=O)cc1)c1ccc(OC(C)=O)cc1
inactive: [1] 15.4% | [2] | [3] | [4] | [5] | [6]

CNC1CCCN(c2c(F)cc3c(=O)c(C(=O)O)cn(C4CC4)c3c2OC)C1 (stereo not drawn)
inactive: [1] -29.7% | [2] | [3] | [4] | [5] | [6]

CCCCC(=O)O[C@]1(C(=O)CO)[C@@H](C)C[C@H]2[C@@H]3CCC4=CC(=O)C=C[C@]4(C)[C@@]3(F)[C@@H](O)C[C@@]21C
inactive: [1] 22.2% | [2] | [3] | [4] | [5] | [6]

O=C(O)C(=O)Nc1cccc(-c2nn[nH]n2)c1
inactive: [1] 14.4% | [2] | [3] | [4] | [5] | [6]

O=C(CCNNC(=O)c1ccncc1)NCc1ccccc1
inactive: [1] -17% | [2] | [3] | [4] | [5] | [6]
